# Source: PubChem BioAssay
# YopH inh: YopH (Yersinia) phosphatase inhibition; fluorescence Ex485/Em525; inhibition, % (no concentration beside the values); hit rate 0.16% among 140,000; AID 898; in the data active = inhibition above about 50%
# RmlCD inh 1536: M. tuberculosis RmlC/RmlD inhibition; RmlC+RmlD coupled enzyme assay, percent inhibition; primary screen in compound mixtures; inhibition, % at 3.6 µM; hit rate 0.03% among 160,000; AID 1533; in the data active = inhibition mostly above about 34%, no sharp cut-off
# Target sequence (P9WH09 whole entry, looked up): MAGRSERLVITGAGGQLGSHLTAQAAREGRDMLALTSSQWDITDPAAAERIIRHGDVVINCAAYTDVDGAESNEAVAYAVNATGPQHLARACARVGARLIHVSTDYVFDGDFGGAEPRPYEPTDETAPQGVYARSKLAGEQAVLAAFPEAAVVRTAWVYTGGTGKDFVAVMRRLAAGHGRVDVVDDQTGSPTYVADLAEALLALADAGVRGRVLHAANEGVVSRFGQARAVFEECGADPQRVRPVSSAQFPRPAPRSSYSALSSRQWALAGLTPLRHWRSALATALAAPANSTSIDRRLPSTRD
# Target sequence (P9WH11 whole entry, looked up): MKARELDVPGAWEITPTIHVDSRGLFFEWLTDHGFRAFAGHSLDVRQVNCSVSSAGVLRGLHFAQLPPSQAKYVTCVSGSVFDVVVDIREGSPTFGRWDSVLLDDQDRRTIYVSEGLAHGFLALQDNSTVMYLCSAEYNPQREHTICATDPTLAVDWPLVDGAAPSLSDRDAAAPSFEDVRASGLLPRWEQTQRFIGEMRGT
# A number is an active result; . = inactive; / = no result given. Many of the other results were omitted from the sample, so hits are more common in it than they were.
SMILES,YopH inh,RmlCD inh 1536
COc1ccc(-n2c(=O)c3ccccc3n(CC(=O)NCc3ccco3)c2=O)cc1,/,.
COc1ccc(CNC(=O)C2(C)Cc3ccccc3C(=O)O2)cc1 (stereo not drawn),/,.
CC(=O)Nc1ccc(NC2=C(Cl)C(=O)c3ccccc3C2=O)cc1,/,.
COc1cccc(/C=C/C(=O)Nc2ccccc2N2CCOCC2)c1,/,.
CCC1CCCCN1C(=S)NC1CCCCC1 (stereo not drawn),.,.
O=C(NC(Cc1c[nH]c2ccccc12)c1nnc2n1CCCCC2)c1ccccc1 (stereo not drawn),.,.
COc1ccc(CC(=O)N/N=C(\C)CC(=O)NCc2ccco2)cc1OC,/,.
O=C(COC(=O)c1cccnc1Cl)NCc1ccco1,/,.
Nc1ccc(Nc2ccccc2N)cc1,51,.
CCOC(=O)c1c2c(n(C)c1COC)C(=O)C(=O)c1ccc(Br)cc1-2,80,/
O=C(COC(=O)c1cc(-c2ccco2)nc2ccccc12)NCc1ccccc1,.,/
O=C(NC(Cc1c[nH]c2ccccc12)c1nnc2n1CCCCC2)c1cccs1 (stereo not drawn),55,/
O=C(O)c1ccc(-c2nc3ccccc3[nH]2)cc1,.,95
CCC(=O)N1Cc2ccccc2-c2ccccc2C1=O,52,/
O=C(Nc1cccc([N+](=O)[O-])c1)Nc1cccs1,/,.
NS(=O)(=O)c1ccc(O)c(NC(=O)c2ccc([N+](=O)[O-])cc2)c1,/,.
CNC(=O)COC(=O)c1cc(-c2ccco2)nc2ccccc12,/,37
COCCNC(=O)COc1cccc2c1OC(C)(C)C2,/,.
O=C(O)CCN1Cc2ccccc2C1=O,.,.
CC(C(=O)N1CCc2ccccc21)N1CCc2ccccc2C1 (stereo not drawn),.,/
O=C(CC(c1ccccc1)c1ccco1)Nc1nccs1 (stereo not drawn),.,/
Cc1cc(C)nc(N/N=C2/CCCC/C2=C\c2ccccc2)n1,/,.
CCn1c(-c2cc(OC)c(OC)c(OC)c2)n[nH]c1=S,96,/
O=C(CN1CCCC1)N1CCCc2c1c(=O)oc1ccc(OCc3ccccc3)cc21,.,.
CC(C)[C@H](NC(=O)c1ccccc1)C(=O)OCC(=O)N1CCN(C(=O)c2ccco2)CC1,/,.
SMILES,YopH inh,RmlCD inh 1536
O=c1[nH]c(Nc2ccc(F)cc2)cc2ccccc12,90,.
COc1ccc2c(c1)c(=O)cc(C)n2CC(=O)NCc1ccco1,93,/
CCCNC(=O)c1nnsc1Sc1ccc(Cl)cc1,/,.
COCCCNC(=O)C1CCCN(C(=O)Nc2ccc(OC)cc2)C1 (stereo not drawn),53,/
C=CCN=C1CCCc2c1[nH]c1ccc(C)cc21,/,.
CC1CCN(CCC(=O)N2CCCc3c2c(=O)oc2ccc(O)cc32)CC1,61,.
Cc1ccc(-c2cn3nc(C)c(C)nc3n2)cc1,.,/
CCc1ccc(-c2cn3nc(-c4ccccc4)cnc3n2)cc1,/,70
O=C(Nc1ccc2ncccc2c1)c1cc(Cl)ccc1Cl,/,.
C=CCn1c(-c2cc(OC)c(OC)c(OC)c2)n[nH]c1=S,.,.
CCCn1c(=O)c(C(=O)OCC)c(O)c2cc(Br)ccc21,/,.
CC1=C(C)C(=O)C(CCCCC#CCCCC#CCO)=C(C)C1=O,65,/
Cc1ccccc1Nc1cc2ccccc2c(=O)[nH]1,101,.
Cc1cc(C)c(S(=O)(=O)c2ccccc2)c(N2CCOCC2)n1,/,.
Cc1nc2ccccc2c(=O)n1NC(=O)c1c(O)c2c(n(CC(C)C)c1=O)CCCC2,84,.
CC(C)CN1C(=O)c2ccc(NC(=O)Cc3ccccc3)cc2C1=O,/,.
O=c1[nH]c(-c2ccccn2)cc2ccccc12,.,.
CC(C(=O)N1CCCc2c1c(=O)oc1ccc(O)cc21)N1CCc2ccccc2C1 (stereo not drawn),53,.
COC(=O)CCC(=O)Oc1ccc(OC(=O)CCC(=O)OC)cc1,59,/
CN(CC(=O)N1CCCc2c1c(=O)oc1ccc(O)cc21)Cc1ccccc1,51,.
CCC(C)n1c(SCc2ccc([N+](=O)[O-])cc2)nc2ccsc2c1=O (stereo not drawn),.,.
O=c1c(Cc2c(F)cccc2Cl)c(O)ccn1CCc1c[nH]c2ccccc12,/,.
Cc1cc2ccccc2c(=O)[nH]1,.,.
CN=C(Nc1cccc(Cl)c1)SC1CC(=O)N(c2ccc(OC)cc2)C1=O (stereo not drawn),/,.
CCOC(=O)C1CCN(C(=O)N(CC)CC)CC1,/,.
SMILES,YopH inh,RmlCD inh 1536
O=C1C(Nc2ccccc2)=C/C(=N/S(=O)(=O)c2cccs2)c2ccccc21,.,.
COC(=O)CCC(=O)Nc1ccc(NC(=O)CCC(=O)OC)cc1,.,/
COc1ccc(Nc2ccccc2N)cc1,/,.
CC1(C)C2CCC1(CS(=O)(=O)N1CCC(C(=O)O)CC1)C(=O)C2 (stereo not drawn),/,.
CN(Cc1ccccc1)C(=O)COc1ccc(Br)cc1Cl,/,.
CCCCCCc1nc2ccccc2c(=O)n1NC(=O)c1c(O)c2c(n(CC(C)C)c1=O)CCCC2,.,.
CCCN1CCCc2cc(CN)ccc21,84,.
CN1CCC(=NOc2ccc([N+](=O)[O-])cc2)CC1,/,.
COc1ccc(CNC(=O)CN(C2CCCCC2)S(C)(=O)=O)cc1,.,.
CCCOc1ccc2oc(=O)c3c(c2c1)CCCN3C(=O)CN1CCCC(C(=O)OCC)C1 (stereo not drawn),.,.
CCCn1c2c(c(O)c(C(=O)Nc3nc4ccccc4s3)c1=O)CCCC2,/,.
O=C(/C=C/c1ccccc1Cl)NCc1cccs1,.,.
CCN1CCN(CCCOc2ccccc2-c2ccccc2)CC1,/,.
Cc1cc(C)nc(N/N=C/c2cc(Br)ccc2O)n1,/,.
COC1=C(OC)C(=O)C(CCCCCCCCCCO)=C(C)C1=O,/,.
Cc1ccc(NC2=C(NCCO)C(=O)c3ccccc3C2=O)cc1,89,.
CCOCCCn1c(C)nc2c(c1=O)c1nc3ccccc3nc1n2CCC1=CCCCC1,.,.
COc1ccc(OC)c(C(=O)c2ccc(C(=O)Nc3cccc4ccccc34)cc2)c1,.,.
Fc1ccc(-c2nc3ccccc3[nH]2)cc1,/,.
COc1ccc(NC(=O)N2CCCC(C(=O)NC(C)C)C2)cc1 (stereo not drawn),.,/
CCOC(=O)CNC(=O)c1ccc(SCC)cc1,/,.
O=C1CCCCC1c1cccc2ccccc12 (stereo not drawn),.,.
CCN1CCN(CCCOc2ccc(-c3ccccc3)cc2)CC1,55,.
CC(C)Cn1c2c(c(O)c(C(=O)Nc3nc4ccccc4s3)c1=O)CCCC2,/,82
O=C(COC(=O)/C=C/c1ccc([N+](=O)[O-])cc1)NCc1ccccc1,.,.
SMILES,YopH inh,RmlCD inh 1536
COc1ccc(/C=N/NC(=O)CCn2cnc(-c3ccccc3)c2-c2ccccc2)cc1OC,.,.
CCOc1ccccc1CNCCOC,/,.
O=C1c2ccccc2C(=O)C12OC2c1cccc2ccccc12 (stereo not drawn),99,.
Cc1ccc2c(c1)CCCN2N=O,.,.
Cc1nc2c(c(=O)n1CCC1=CCCCC1)c1nc3ccccc3nc1n2/N=C/c1ccccc1,.,34
COc1ccc(/C=N/NC(=O)C(C)n2cnc3ccccc3c2=O)cc1OC (stereo not drawn),67,/
O=C(/C=C/c1c(F)cccc1Cl)c1ccc(O)cc1,/,.
Cc1cc(C)n2nc(SCCC(=O)NCc3ccccc3)nc2n1,/,.
N#Cc1c(Cl)nsc1NC(=O)c1ccccc1,/,.
CCc1cc[n+](C2=C([O-])c3ccccc3C(=O)/C2=N\S(=O)(=O)c2cccs2)cc1,69,.
O=C(/C=C/c1ccc([N+](=O)[O-])cc1)OCC(=O)N1c2ccccc2Sc2ccccc21,53,.
